According to PubChem BioAssay (EPA / NIEHS):
Records with an inconclusive call do not appear. The source made the active and inactive calls. The calls were made as follows, unless noted: active = hit-call score of the fitted dose curve at least 0.9, where 1 is the maximum; inactive = score below 0.9.

Columns and labels:
[1] = test system: SRY-box transcription factor 17 (SOX17) Protein Expression, Deisenroth Lab, SOX17 (gene 64321); test: CCTE_Deisenroth_DEVTOX-GLR_legacy_Sox17: (Legacy) CCTE's DevTox GLR-Endo Assay Evaluation of SRY-box transcription factor 17 (SOX17) Protein Expression, Deisenroth Lab (AID 2284341); settings: actives raise or lower the signal
Outline: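 RUES2-GLR human pluripotent cells, seeded 24 h, then differentiated 48 h in defined media with two chemical exposures 24 h apart (1 nM - 200 uM, 10 points). Sox17+ fraction from high-content fluorescence imaging; bidirectional fit versus 0.2% DMSO.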

[2] = test system: SRY-box transcription factor 2 (SOX2) Protein Expression, Deisenroth Lab, SOX2 (gene 6657); test: CCTE_Deisenroth_DEVTOX-GLR_legacy_Sox2: (Legacy) CCTE's DevTox GLR-Endo Assay Evaluation of SRY-box transcription factor 2 (SOX2) Protein Expression, Deisenroth Lab (AID 2284346)
Outline: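 Percent Sox2-positive cells was scored by high-content imaging of 5 fields per well. Positivity cutoff was 5x BMAD over the directed endoderm control, and the DMSO median was subtracted. Cells were RUES2-GLR, dosed twice at 24-h intervals over 48 h of differentiation (1 nM-200 uM).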

[3] = test system: SRY-box transcription factor 2 (SOX2) Protein Expression, Deisenroth Lab, SOX2 (gene 6657); test: CCTE_Deisenroth_DEVTOX-GLR_Endo_SOX2: CCTE's DevTox GLR-Endo Assay Evaluation of SRY-box transcription factor 2 (SOX2) Protein Expression, Deisenroth Lab (AID 2284412; active = hit-call score of the fitted dose curve at least 0.9, where 1 is the maximum)
Outline: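 Endpoint is percent SOX2-positive cells (SOX2+ count/total cells) minus 0.2% DMSO control, from high-content imaging of fixed, nuclear-stained RUES2-GLR cells. Dosing twice at 24 h intervals over 48 h differentiation, 1 nM–200 uM in 10 points.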

[4] = test system: Brachyury (BRA) Protein Expression, TBXT (gene 6862); test: CCTE_Deisenroth_DEVTOX-GLR_Endo_BRA: CCTE's DevTox GLR-Endo Assay Evaluation of Brachyury (BRA) Protein Expression, Deisenroth Lab (AID 2284417)
Outline: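 RUES2-GLR human pluripotent cells, seeded 24 h, then differentiated 48 h in defined media with two chemical exposures 24 h apart (10-point series, 1 nM - 200 uM). Fixed, nuclear-stained, imaged; endpoint is percent BRA+ cells minus 0.2% DMSO control.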

[5] = CCTE_Deisenroth_DEVTOX-GLR_Endo_CellCount: Viability Assessment in CCTE's DevTox GLR-Endo Assay, Deisenroth Lab (AID 2284420)
Outline: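 Percent change in nuclear-stain cell counts versus 0.2% DMSO, from high-content imaging over 5 fields per well. Over a 48 h endoderm differentiation, RUES2-GLR cells received two doses 24 h apart across a 1 nM–200 uM series, with n=4.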

[6] = test system: SRY-box transcription factor 17 (SOX17) Protein Expression, Deisenroth Lab, SOX17 (gene 64321); test: CCTE_Deisenroth_DEVTOX-GLR_Pluri_SOX17: CCTE's DevTox GLR-Pluri Assay Evaluation of SRY-box transcription factor 17 (SOX17) Protein Expression, Deisenroth Lab (AID 2284427; active = hit-call score of the fitted dose curve at least 0.9, where 1 is the maximum)
Outline: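 The endpoint is SOX17+ cells as a fraction of cell count, corrected for the 0.2% DMSO control and obtained by high-content fluorescence imaging of fixed cells. Cells were RUES2-GLR under a 48-hour endoderm differentiation, dosed twice at 24-hour intervals over 1 nM–200 uM.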

[7] = test system: SRY-box transcription factor 2 (SOX2) Protein Expression, Deisenroth Lab, SOX2 (gene 6657); test: CCTE_Deisenroth_DEVTOX-GLR_Pluri_SOX2: CCTE's DevTox GLR-Pluri Assay Evaluation of SRY-box transcription factor 2 (SOX2) Protein Expression, Deisenroth Lab (AID 2284428)
Outline: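 Percent SOX2+ cells (SOX2+ count per total cells, fluorescent imaging) in RUES2-GLR human pluripotent line, expressed relative to 0.2% DMSO. Compounds dosed twice at 24 h intervals during 48 h, 1 nM - 200 uM, 10 concentrations.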

[8] = test system: Brachyury (BRA) Protein Expression, Deisenroth Lab, TBXT (gene 6862); test: CCTE_Deisenroth_DEVTOX-GLR_Pluri_BRA: CCTE's DevTox GLR-Pluri Assay Evaluation of Brachyury (BRA) Protein Expression, Deisenroth Lab (AID 2284429; active = hit-call score of the fitted dose curve at least 0.9, where 1 is the maximum)
Outline: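 Percent BRA+ cells (BRA+ count over total cells) by high-content imaging of fixed RUES2-GLR cultures, corrected by 0.2% DMSO control. Cells received two doses over 48-hour differentiation, 1 nM–200 uM, n=4 experiments.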

[9] = CCTE_Deisenroth_DEVTOX-GLR_Pluri_CellCount: Viability Assessment in CCTE's DevTox GLR-Pluri Assay Evaluation of Total Cell Counts, Deisenroth Lab (AID 2284430)
Outline: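 Cytotoxicity readout: fluorescent nuclei counts by high-content imaging, expressed as percent change relative to 0.2% DMSO. Human RUES2-GLR pluripotent line differentiated 48 h, dosed twice at 24-h intervals across 1 nM - 200 uM (10 points).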

[10] = CCTE_Harrill_HTTr_Viability_MCF7: CCTE's 6-hour Cell Viability Assessment for the High-Throughput Transcriptomics (HTTr) Platform, in MCF-7 cells cultured in DMEM + 10% fetal bovine serum, Harrill Lab (AID 2284010)
Outline: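 Propidium iodide exclusion, imaged by high-content analysis, gauged viability after a six-hour exposure across eight concentrations. Cells were MCF-7 grown in DMEM with 10% fetal bovine serum; fits run in both directions against DMSO.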

[11] = CCTE_Harrill_HTTr_Apoptosis_MCF7: CCTE's 6-hour Apoptosis Assessment for the High-Throughput Transcriptomics (HTTr) Platform, in MCF-7 cells cultured in DMEM + 10% fetal bovine serum, Harrill Lab (AID 2284011)
Outline: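 High-content imaging of CellEvent Caspase 3/7 Green signal follows a six-hour exposure, with eight concentrations per chemical. MCF-7 cells grown in DMEM plus 10% fetal bovine serum; activity fitted in both directions against DMSO.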

[12] = CCTE_Harrill_HTTr_CellCount_MCF7: CCTE's Cell Proliferation Assessment for the High-Throughput Transcriptomics (HTTr) Platform, Harrill Lab (AID 2284012; active = hit-call score of the fitted dose curve at least 0.9, where 1 is the maximum;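 also: cells exposed to compound for six hours; intended direction is loss of nuclei count meaning fewer cells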)
Outline: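 Cell count from high-content imaging of Hoechst-labeled nuclei serves as viability/growth readout. Chemicals were applied to MCF-7 cells in eight concentrations for six hours, with fitting in both directions relative to DMSO.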

[13] = test system: Brachyury (BRA) Protein Expression, Deisenroth Lab, TBXT (gene 6862); test: CCTE_Deisenroth_DEVTOX-GLR_legacy_Bra: (Legacy) CCTE's DevTox GLR-Endo Assay Evaluation of Brachyury (BRA) Protein Expression, Deisenroth Lab (AID 2284329)
Outline: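 Percent Bra-positive cells, scored by high-content imaging against a threshold of 5x BMAD over the undifferentiated control median, with the 0.2% DMSO median subtracted. RUES2-GLR cultures were dosed twice at 24 h intervals across a 48 h differentiation, at 1 nM–200 uM in ten steps, with n=4 replicates.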

[14] = TOX21_PR_LUC_Followup_Agonist_viability: Viability Assessment in the Tox21 HEK293 Progesterone Receptor (PR) Agonism Luciferase Follow-Up Assay (AID 2283941; active = hit-call score of the fitted dose curve at least 0.9, where 1 is the maximum;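 also: loss of signal means cytotoxicity so actives lower viability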)
Outline: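 Cytotoxicity counter-readout in the PR-A luciferase reporter line HEK293, with 16 h compound exposure at 37C after cells were cultured in charcoal-stripped serum. Cellular ATP quantified by CellTiter-Glo luminescence.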

Measured: AC50

Cc1nc2sccn2c(=O)c1CCN1CCC(=C(c2ccc(F)cc2)c2ccc(F)cc2)CC1
active: [1] 11 µM | [2] 8.41 µM | [3] 20.4 µM | [4] 17.7 µM | [5] 9.15 µM | [7] 16.9 µM | [8] 24.1 µM | [9] 9.92 µM
inactive: [6]

C1=CCC(c2ccccc2)CC1 (stereo unspecified)
inactive: [10] | [11] | [12]

O=C1Cc2cc(CCN3CCN(c4nsc5ccccc45)CC3)c(Cl)cc2N1
inactive: [6]
active: [13] 3.94 µM | [1] 3.91 µM | [2] 4.3 µM | [3] 6.29 µM | [4] 4.78 µM | [5] 3.31 µM | [7] 4.27 µM | [8] 4.26 µM | [9] 4.26 µM

CNC(=O)c1cc(Oc2ccc(NC(=O)Nc3ccc(Cl)c(C(F)(F)F)c3)cc2)ccn1
active: [13] 0.815 µM | [1] 0.609 µM | [2] 1.5 µM | [3] 1.45 µM | [4] 4.31 µM | [5] 1.08 µM | [6] 20.9 µM | [7] 29.3 µM | [8] 1.3 µM | [9] 184 µM

Cc1nc(Nc2ncc(C(=O)Nc3c(C)cccc3Cl)s2)cc(N2CCN(CCO)CC2)n1
active: [13] 3.19 µM | [1] 0.811 µM | [2] 151 µM | [3] 3.15 µM | [4] 21.7 µM | [5] 0.0574 µM | [6] 0.017 µM | [7] 0.621 µM | [8] 0.0529 µM | [9] 0.0132 µM

COc1cc2ncnc(Nc3ccc(F)c(Cl)c3)c2cc1OCCCN1CCOCC1
active: [13] 8.42 µM | [1] 5.74 µM | [2] 5.86 µM | [3] 10.9 µM | [4] 10.8 µM | [5] 6.57 µM
inactive: [6] | [7] | [8] | [9]

COc1cc2c(Nc3ccc(Br)cc3F)ncnc2cc1OCC1CCN(C)CC1
inactive: [7] | [9]
active: [13] 8.49 µM | [1] 4.92 µM | [2] 7.85 µM | [3] 8.62 µM | [4] 6.72 µM | [5] 4.46 µM

Cc1ccc(NC(=O)c2ccc(CN3CCN(C)CC3)cc2)cc1Nc1nccc(-c2cccnc2)n1
active: [13] 20.1 µM | [1] 16.5 µM | [2] 19.3 µM | [3] 25.6 µM | [4] 22.7 µM | [5] 15.8 µM | [6] 47.4 µM | [7] 15.7 µM | [8] 23.2 µM | [9] 22.4 µM

C#C[C@]1(O)CC[C@H]2[C@@H]3CCc4cc(OC5CCCC5)ccc4[C@H]3CC[C@@]21C
inactive: [14]
